# Assay results reported in the supplement of paper PMC11417369.
# ± gives the standard deviation of the averaged measurements. In all, about 25,000 sequences were measured (“ln(normalized median fluorescence intensity)”: median about 8.9, highest 2% from about 10 on). The sample holds the highest values, similar sequences and a random draw of the others, so the mix is not that of the screen.
# Test system: PfAP2-LT AP2 domain (GST-tagged)
# Assay: gcPBM binding intensity (ln(normalized median fluorescence intensity)); higher = stronger DNA binding
# In short: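 In this array assay, P. falciparum DNA-binding domains with a GST tag, expressed in E. coli, were applied for 1 h to primer-extended double-stranded 36-bp intergenic genomic probes and negative controls on an Agilent 4 × 180k array. Bound protein was visualised with Alexa488 anti-GST antibody at 488 nm. Binding intensity is the highest Masliner-normalised natural-log median intensity across replicate spots of either probe orientation.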
row,Sequence,gcPBM binding intensity (ln)
1,TCAAAGCACCCATACACACACATATATATATATATA [CACACA_site4317],10.2 ± 0.18
2,TATAAGAAATAAAACCTGATTATAAACCTGTAACCA [CACACA_negctrl_site1302],8.63 ± 0.37
3,AAGGATCACCCACAAACACACATATATATATATATA [CACACA_site559],10.2 ± 0.28
4,TTTATTTATTAATACACACACACACCCCCACAAAAT [CACACA_site240],10.1 ± 0.22
5,AATACATACAGACACACACACACATATATATATATA [CACACA_site3558],10.36 ± 0.014
6,AAAAGTATATATTCAGTGCATAGTCTTTAAATATAA [GTGCAC_site9522],8.7 ± 0.38
7,AAAAAAAAAAAACACACACACACACCCAAATATATA [CACACA_site150],10.22 ± 0.028
8,TACAAATATATATGCACACACATATCTGTATATGTG [CACACA_site5663],9.58 ± 0.26
9,CATACATACAAACACACACACACACCCATATATATA [CACACA_site2918],10.1 ± 0.31
10,AAATAAATAAATAAATAAACAAATATGTATAAATGG [XGTACX_negctrl_site153],8.85 ± 0.51
11,TAAAAGTTTTTATACATACACACCTATAAATTAAGT [CACACA_site2446],8.72 ± 0.36
12,AAGGATATAACATACACACACACACCGATATATATA [CACACA_site6136],10 ± 0.29
13,ATCAAAAACATACCTACACACACAATATGTATATAT [CACACA_site9171],9.51 ± 0.28
14,TTAGTTATTAAAAAAAGTACATAAGTAGATATCATC [XGTACX_site8712],8.7 ± 0.45
15,TTTAAAAAAAGCAGTACATGCAAAATAATAACAAGC [TGCATGCA_site392],9.2 ± 0.48
16,AATATATAAACATATACACACAAAAACATATATATA [CACACA_site4855],9.21 ± 0.33
17,AAAAAAAAAAGAAACACACACATATATATATATAAT [CACACA_site5052],9.44 ± 0.35
18,ATCGTAGTATAATATGAACACACACCCACCCACAAA [CACACA_site8616],9.71 ± 0.29
19,TACAGATACAGATACACACACACACCGAAATAAATA [CACACA_site4865],10.2 ± 0.43
20,AGAAAAAAAAAACACACACACACACCCTCAATATAA [CACACA_site39],10.1 ± 0.11
21,ATGATATGCAATTTAGTGCATAACAAAATTGGTATA,8.79 ± 0.5
22,AATGTACCCACACCCACACACAAACAAATATATATA [CACACA_site2751],9.74 ± 0.29
23,TACCAATAAATGAAGGTGCGTGCTTGCCTTTGCTAT,8.95 ± 0.31
24,CATATAATTATATATCGTACATATTAATATAATTAC [XGTACX_site401],8.68 ± 0.38

row,Sequence,gcPBM binding intensity (ln)
1,TACAAACAGACATATACACACAAAAAAAAAATAAAA [CACACA_site2562],9.16 ± 0.43
2,AAGAAAAGAAACAAAAAAAAAAAGAAATAAAAGGAA [TGCATGCA_negctrl_site171],8.61 ± 0.62
3,TTAAAAAAAAAACACACACACATACACATATATATA [CACACA_site3299],9.91 ± 0.2
4,CATATACACCAACACACACACACACCCACAAAAAAA [CACACA_site496],10.1 ± 0.27
5,TTATATATAAATGTGTGTACTTATAAAATAATCATT [XGTACX_site5370],8.78 ± 0.43
6,CACACGCACGAACACACACACACACGCACGCACATA [CACACA_site6305],10.4 ± 0.13
7,TATATACGCATTTTTATACACACTTGTTTTATAAAA [CACACA_site727],8.79 ± 0.35
8,GAAATATTGAAACACACACACAAACATATATATATA [CACACA_site1911],10.1 ± 0.26
9,AATAGAATAATCCTTACACACACACCCACACGAATA [CACACA_site8053],9.87 ± 0.16
10,AAAAAAAAAAAACACACACACACATACAAAATATAT [CACACA_site1448],10.04 ± 0.071
11,ATATTAAGGTTTATATTTTAACTTATTATTTTATTC [CACACA_negctrl_site795],8.7 ± 0.49
12,TATAATGGTTCTGGTGTGCACCATGACAGAATCAAG,8.82 ± 0.38
13,ATTCAAATATTAAAAAGTACAAAAAAAAAACAAAAA [XGTACX_site1174],8.63 ± 0.5
14,AATATCAATGATGTTACATGCAAGAGAATCCACAAA [TGCATGCA_site678],8.96 ± 0.42
15,TTTTCCTTTACATAATGTACACAAAAAAAAAAAAAA [XGTACX_site716],8.21 ± 0.35
16,TACATAAATTAAAACACACACACACCCAAAAAAAAA [CACACA_site2261],9.9 ± 0.22
17,ATTTAAATAATATGTACACACATTTAAAAAATTATA [CACACA_site2816],8.76 ± 0.44
18,TTGGTCTTTTAAAAAAGTACAAAAAAAAAAAAAAAA [XGTACX_site1665],8.08 ± 0.55
19,TATAGATACCTATACACACACACACGGACATATATA [CACACA_site7585],10 ± 0.25
20,AAATAAATACTAGGCACACACACATATATATATATA [CACACA_site2079],10.1 ± 0.15
21,ATATATAAAAAAGCTAGTACACAAAAATATATAATG [XGTACX_site3001],8.95 ± 0.54
22,CAAAAATAACGAGTCAAACACACATATATATATATA [CACACA_site2038],9.86 ± 0.3
23,AAAGAATACATATATTGTACATATATATATACCGTT [XGTACX_site6250],9.02 ± 0.45
24,TTTCTTAAATATATTGAGGAATAAAAAGAAGAAAAG [GTGCAC_negctrl_site281],8.33 ± 0.4

row,Sequence,gcPBM binding intensity (ln)
1,TAAAAGGATACATATACACACATATATATATATATA [CACACA_site2791],9.72 ± 0.13
2,AAGAAAATAAAAAGGTAAATATGTATAAATAAATAA [TGCATGCA_negctrl_site88],8.71 ± 0.47
3,TTCTATTTTAATATCTGTACATAATAAAGATCCATT [XGTACX_site1142],8.46 ± 0.49
4,TAAACATACCTATACACACACACACGCACACGCACA [CACACA_site6372],10.22 ± 0.042
5,TTTACATTAAATCACGCACACAAAAAAAAAAAAAAA [CACACA_site2418],8.94 ± 0.37
6,GATGATACAAAGTAATGTACATAAATACACATATTG [XGTACX_site3177],9.03 ± 0.44
7,CTCCACAAACAAATCGCACACCCAACCCAACATATA [CACACA_site2650],9.68 ± 0.34
8,AAAAAAAAAAAACACACACACACATAAATATATATA [CACACA_site149],10.1 ± 0.18
9,AAATAATATAAACATACACACACACCGATATATATA [CACACA_site8945],9.92 ± 0.17
10,TATTATATATATGGAAGTACAGGTATATCGTTTTTC [XGTACX_site3771],8.73 ± 0.4
11,AAAATAATAATAGGCACACATATATATATATATATA [CACACA_site2058],9.99 ± 0.21
12,AAATATAAAAATAGCACACATATATACCTATATATA [CACACA_site4204],8.99 ± 0.38
13,TTTAATTTGTTATACACACACAAAAAAAATTATAAA [CACACA_site3937],8.93 ± 0.46
14,TATAATATAAGGATCACACACAAACAGACATATATA [CACACA_site557],9.49 ± 0.37
15,AAAAAAATATATAAATGTACATATTGTTTAATTAAT [XGTACX_site3794],8.7 ± 0.45
16,TAAATTTATGGACACACACACATATATATATATATA [CACACA_site4620],9.955 ± 0.021
17,TACCAAAAGAAACACACACACAAAATATATAAATAT [CACACA_site1869],9.88 ± 0.28
18,TATAAAGGTGAAATTTGTACATAGTCATTTTTTAAT [XGTACX_site4811],8.52 ± 0.42
19,CATAAATCAGCCATAACACACATACATATATACATA [CACACA_site8025],9.28 ± 0.42
20,AAGACTGCACTTTAAGCACACAAATATATTTTTTTT [CACACA_site8337],8.86 ± 0.38
21,AAAAAAAAAAAACACACACACACACTAATACATACA [CACACA_site8135],10.1 ± 0.12
22,TATATTATTAATTAGGGTACAAAAAAAAAATTTTTT [XGTACX_site7762],8.3 ± 0.48
23,TCTATACCTATTCTTACACACATATGTATAAATATA [CACACA_site6407],9.04 ± 0.36
24,ATTATGCTACAAGGAGAACACACAATTGCCACTTTT [CACACA_site8673],9.1 ± 0.46

row,Sequence,gcPBM binding intensity (ln)
1,TACACCCACCCACATACACACACATACACATATATA [CACACA_site8503],10.1 ± 0.21
2,AACAAAAATGAAAAAACACACATAACATATATAAAT [CACACA_site740],9.27 ± 0.41
3,TATAAACAGACGAAAACACACATATGTAAATATATA [CACACA_site4428],9.15 ± 0.44
4,GGATATATTATATGTACACACACATATAAGGGATTA [CACACA_site7884],9.34 ± 0.31
5,TTTTTTTTTTTAAGGTGTACAATAAAAATTTATGCA [XGTACX_site8860],8.23 ± 0.35
6,AATTAAATTATAAGCACACACATATATATATATATA [CACACA_site3351],9.81 ± 0.057
7,AAAAATTAAAAGAAAATACACACCTGTGGGTGCTTA [CACACA_site1988],8.54 ± 0.47
8,TATATACATATATACACACACATATATATATATATA [CACACA_site2805],9.905 ± 0.0071
9,TATATATATTATAATACATGCGGTGATGAAAGTTAT [TGCATGCA_site924],9.07 ± 0.58
10,TTCTATTCAAATGCAAAATTATTAAATAAAAAATAA [GTGCAC_negctrl_site708],8.31 ± 0.43
11,AACATATAAAAATATGCACACACAGGAATACAAACA [CACACA_site8127],9.89 ± 0.45
12,AATGAACAGACGAGCACACACACACCCATATATATA [CACACA_site1018],10.1 ± 0.16
13,TAGTATAATATGAACACACACACACCGACAAAAAAA [CACACA_site5151],9.96 ± 0.2
14,TAAAATATAAAACACACACACATATATATATATATT [CACACA_site224],9.72 ± 0.11
15,TATAACAATTTTTATGCATGCGACTATAATATTTTT [TGCATGCA_site508],8.92 ± 0.42
16,ATGCAACTATATATATATATTATATGTATGAATAAT [XGTACX_negctrl_site434],8.97 ± 0.28
17,CACAAAGACACAAACACACACACACCCACATACATA [CACACA_site452],9.86 ± 0.24
18,ATACAGAAAAAAAACACACACACATAATATACATAC [CACACA_site1933],9.84 ± 0.16
19,TGTTATTCTGCATATACACACAAATAACAATTTAAA [CACACA_site6943],8.67 ± 0.38
20,AATGTAGGTTTATTTACACACAAATATAGATATATA [CACACA_site6825],8.96 ± 0.4
21,AGGGAATAATATTAATGTACATATATGAACTTGTTT [XGTACX_site6089],8.93 ± 0.43
22,AAAAAAAAAAAAAAAACACACATATATGTATATATA [CACACA_site3276],8.92 ± 0.35
23,AAACAAAAAATATATACACACTAAACATAAAAAAAA [CACACA_site4185],9.02 ± 0.46
